In PubChem BioAssay (NCI):
About 83,000 compounds went through this panel and 20% of them were active in at least one assay; those are over-represented in the sample as a whole.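 In brief: 96-well plates, 48 h treatment, single concentration, percent growth endpoint.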 A number with no mark means an inactive call. The source made the active and inactive calls. Rule for the calls: active = growth percent below 10; inactive = the rest.

The compounds below were run on HL-60(TB) leukemia (assay: NCI-60 one-dose screen, 48 h (100 = growth as untreated, 0 = no growth, -100 = all killed)). Conditions: 10 µM unless noted.

Row | Compound | growth
1 | CCCCCCCC/C=C\CCCCCCCCOc1ccc(CC(=O)NCC[N+]2(C)CCCC2)cc1 | -31.6% (active)
2 | COc1cc(NCCC2CCCCN2)c2ncccc2c1OC (stereo not given) | 0.805% (active)
3 | Cc1ccc(/C=C(\C#N)n2nc3cccc(F)c3n2)cc1 | 86.6%
4 | O=C(NCCCCCCCNC(=O)OCc1ccc2c(Cl)cc(Cl)c(O)c2n1)OCc1ccc2c(Cl)cc(Cl)c(O)c2n1 | -45.9% (active)
5 | CCCCC(CC)OC(=O)C(Br)CC (stereo not given) | 99.6%
6 | COc1nc(OC)nc(-c2cc(-c3cc(OC)c(OC)c(OC)c3)no2)n1 | 95.2%
7 | COc1ccccc1Nc1cc(O)c2c(=O)cc(-c3ccccc3)oc2c1 | -6.07% (active)
8 | O=C1CCC/C=C\C[C@H]2C=CC(=O)/C2=C/C[C@H](CCc2cccc(C(F)(F)F)c2)O1 | -25.5% (active)
9 | O=C1c2ccccc2-c2nnc(-c3ccc(Br)cc3)cc21 | 0.71% (active)
10 | CN(C)CCCn1c2c(c3ccc(-c4ccn[nH]4)cc3c1=O)C(=O)c1ccccc1-2 | -7.99% (active)
11 | O=C(Cc1ccc(-c2ccc(OCCN3CCOCC3)cc2)cn1)NCc1ccccc1 | -31.2% (active)
12 | N=C(N)c1ccc(-c2ccc(-c3cccs3)s2)s1 | -62% (active)
13 | CCCn1c2cc(OCc3cn(-c4ccc(Cl)cc4)nn3)ccc2c2ccnc(C)c21 | -51.4% (active)
14 | CC(=O)Nc1ccc(C(=O)CCl)cc1 | -19.4% (active)
15 | O=C(Nc1ccccc1C(=O)N/N=C(\c1ccccc1)c1ccccn1)c1ccc(F)cc1 | -1.1% (active)
16 | O=C(Nc1ccc(Cl)cc1)N1CCN(c2ccc3nncn3n2)CC1 | -65.2% (active)
17 | COc1cc2nc3c(=O)n(CCN(C)C)cnn3c(=O)c2cc1OC | 106%
18 | CCN1CCN(c2ccc(NC(=O)Nc3nc4ccc(-c5ccccc5OC)cc4s3)cc2)CC1 | -74.1% (active)
19 | CCN(CC)c1ccc(/C=C/C=C2\NC(=O)NC2=O)cc1 | 50.8%
20 | O=C1C=CC(=O)c2c(O)c(CO)c(CO)c(O)c21 | 64.2%

Row | Compound | growth
21 | Cc1cc(=O)oc2cc(Oc3nc(-c4ccc(Cl)cc4)cn4c(-c5ccc(Cl)cc5)cnc34)ccc12 | 86.8%
22 | COc1ccc(C2Nc3ncnc(N)c3N=C3c4ccccc4C(=O)C32)cc1 (stereo not given) | 58.8%
23 | CS(=O)(=O)c1ccc(NC(=O)c2ccccc2)nc1 | 67.5%
24 | O=C1/C(=C/c2cn(-c3ccccc3)nc2-c2ccccc2)SC(=S)N1c1ccc(Cl)cc1 | 86%
25 | COc1cc(C2CC(c3ccc(SC)cc3)=NN2C(C)=O)cc(OC)c1OC (stereo not given) | 17.6%
26 | O=C1Nc2ccccc2/C1=C/c1cn(CCCn2c3ccccc3c(=O)c3ccccc32)c2ccccc12 | 84%
27 | Cc1ccc(/C=C/C(=O)Nc2ncc(Cc3ccc(F)cc3)s2)o1 | 2.75% (active)
28 | CN(C)c1ccc(/C=C2\C=C(c3ccccc3)N(CCc3ccccc3)C2=O)cc1 | 74.5%
29 | O=c1c2ccccc2n2cnc3ccc(Cl)c1c32 | 82.6%
30 | CCN(CC)CCn1c2ccc(OC)cc2c2sc3cc(O)ccc3c(=O)c21 | 31%
31 | NC(=O)[C@@H]1Cc2ccccc2CN1C(=O)c1ccc2c(c1)Cc1ccccc1-2 | 72.2%
32 | COc1cc(/C=N/Nc2nc(-c3ccc(F)cc3)c(C#N)c(N3CCOCC3)n2)ccc1O | 72.5%
33 | O=C1C(Cl)=C(Nc2ccccc2)C(=O)c2ccccc21 | -19.5% (active)
34 | CCCCCCCCCCCCCCCC(=O)NS(=O)(=O)OC[C@H]1O[C@@H](n2cnc3c(N)ncnc32)[C@H](O)[C@@H]1O | -11.6% (active)
35 | COc1cc(-c2cc(-c3ccc(Nc4nc(Nc5ccc(Cl)cc5)nc(Nc5ccc(Cl)cc5)n4)cc3)no2)cc(OC)c1OC | -68.2% (active)
36 | Cc1cc(-c2ccc(N(C)C)cc2)c2sc(=O)[nH]c2n1 | 14.3%
37 | CCCOc1cc2ccccc2cc1C(=O)Nc1nc(N)c2c(ccc3nccc32)[nH]1 | -56.3% (active)
38 | C=CC(=O)Nc1cccc(Oc2nccc(Nc3nnc(-c4ccc(Br)cc4)s3)n2)c1 | 121%
39 | O=C(CCl)N1c2ccccc2Sc2ccc3ccccc3c21 | -44.1% (active)
40 | CCN1CCN(c2nc3ccccc3c3c(=O)c4ccccc4sc23)CC1 | 76.4%
